Molecules are shown by their SMILES. Inconclusive results are not listed. Unmarked numbers belong to inactive results. The call rests on the fitted dose curve; in most records, active means well fitted cell-killing curve with a large enough effect; inconclusive means small, poorly fitted or top-dose-only effect; inactive means flat fitted curve, though single readings scatter.
On the % scale 0 is the no-effect control and ±100 the full control effect.

A short description of this assay: NCATS anti-infectives library activity on HEK293 viability as a counter-qHTS vs the C. elegans viability qHTS (AID 1745854). To be noted: HEK293 viability counter-screen; series mostly up to 41.8 µM; activity change, negative = cytotoxicity: at the top concentration. The text has this:
Assay Development and Screening Technology Laboratory (ADST)
National Center for Advancing Translational Sciences (NCATS), Rockville, MD
National Institute of Health (NIH), Bethesda, Maryland
Caenorhabditis elegans has helped elucidate the evolutionarily conserved genetics underlying pathways and cellular processes implicated in human disease and may be ideally positioned to reveal novel pharmacological properties of exiting drugs. The organism's short life cycle and microscopic size is applicable to the technical requirements of high-throughput screening. Here a quantitative high-throughput screening (qHTS)-based forward chemical biology platform has been developed using C. elegans. 384-well microtiter plate laser scanning cytometry was used in the rapid detection and quantification of the fluorescent protein-encoded phenotype to score worm viability. In a proof-of-concept study, the pharmacological qHTS profile obtained from a library of 643 anti-infective compounds.
1. Inglese, J., Auld, D. S., Jadhav, A., Johnson, R. L., Simeonov, A., Yasgar, A., Zheng, W., and Austin, C. P. (2006) Quantitative high-throughput screening: A titration-based approach that efficiently identifies biological activities in large chemical libraries, P Natl Acad Sci USA 103, 11473-11478.
2. Auld, D. S., Johnson, R. L., Zhang, Y. Q., Veith, H., Jadhav, A., Yasgar, A., Simeonov, A., Zheng, W., Martinez, E. D., Westwick, J. K., Austin, C. P., and Inglese, J. (2006) Fluorescent protein-based cellular assays analyzed by laser-scanning microplate cytometry in 1536-well plate format, Method Enzymol 414, 566-589.
3. Zuck, P., Lao, Z., Skwish, S., Glickman, J. F., Yang, K., Burbaum, J., and Inglese, J. (1999) Ligand-receptor binding measured by laser-scanning imaging, Proc Natl Acad Sci U S A 96, 11122-11127.
PROTOCOL TABLE (as described by Inglese J, Shamu CE and Guy RK. 2007)
SEQUENCE No. (e.g., 1, 2, 3, etc.); […] (e.g., C. elegans, Compounds, Incubation, Read, etc.); VALUE and DESCRIPTION.
1. Compounds. Library compounds and digitonin control added at 25 nL per well to 7 assay ready 1536-well Greiner white/solid bottom high base, TC plates and two DMSO control plates, transferred by Echo acoustic dispenser.
2. Cells. Seed 1500 HEK293 per well in 6 uL into assay ready Greiner 1536-well plates.
3. Incubation. Incubate plated cells with compounds at 37C in 5% CO2, 95% RH for 24 hr.
4. Reagent. Add 4 uL of CellTiter-Glo reagent from Promega per well of Greiner 1536-well plates with BioRAPTR FRD.
5. Incubation. Incubate treated cells at room temperature for 10 min., protect from light.
6. Detector. CellTiter-Glo luminescence measured using CCD-based camera (Viewlux) with settings as follows: Exposure, 1 sec; Gain, High; Speed, Slow; Binning, 2X.
NOTES (numbers refer to Sequence numbers above; values are from representative experiments)
1. NIH Anti-Infectives library pre-dispensed into 7 assay ready 1536-well Greiner white/solid bottom high base, TC plates with Echo 555 acoustic dispenser. Most compounds dispensed at 10 mM high concentration and plated in 7-pt 1:5 inter-plate titration at 25 nl / well for a final assay concentration range of 41.7 uM - 2.7 nM. Two 1536-well Greiner assay plates of DMSO plated as screening controls to be read at the beginning and the end of the screen. Controls included DMSO vehicle control added at 25 nl/well to each well of column 1 and […] (83.3 uM final assay concentration), and Digitonin titrated 1:2 at 25 nl/ well to column 4 in duplicate for a final assay concentration range of 83.3 uM - 2.5 nM.
2. HEK293 cells grown for 48 hr in one T175 culture flask in DMEM high glucose media supplemented with 10% FBS and 1% Pen/Strep antibiotic. Cells trypsinized and diluted in 10 ml supplemented media, strained through 40 µm cell strainer, and diluted to a total volume of 40 ml with supplemented media. […]
Take `NS(=O)(=O)OC[C@@H]1C[C@@H](n2ccc3c(N[C@H]4CCc5ccccc54)ncnc32)C[C@@H]1O`: the “activity change, negative = cytotoxicity” value was -16.9%.

In the case of `OC[C@H]1O[C@@H](Oc2cc(O)cc(/C=C/c3ccc(O)cc3)c2)[C@H](O)[C@@H](O)[C@@H]1O`, the “activity change, negative = cytotoxicity” value is -5.26%.

Take `N[C@H]1C[C@H]1c1ccc(-c2cccc(O)c2)cc1`: the “activity change, negative = cytotoxicity” value was -1.71%.

Consider `Cc1c(-c2ccnn2C)cc(C(=O)NCc2ccc(S(C)(=O)=O)cn2)c(=O)n1-c1cccc(C(F)(F)F)c1`, for which the “activity change, negative = cytotoxicity” value was -5.56% [at 18.2 µM].

Take `CCOc1nc2cccc(C(=O)O)c2n1Cc1ccc(-c2ccccc2-c2noc(=O)[nH]2)cc1`: the “activity change, negative = cytotoxicity” value is -18.2%.

As for `COC(=O)C1=CO[C@@H](O[C@@H]2O[C@H](CO)[C@@H](O)[C@H](O)[C@H]2O)[C@@H]2[C@@H](C)[C@@H](O)C[C@H]12`, the “activity change, negative = cytotoxicity” value was 4.61%.

With `O=C(O)C[C@H](O)C[C@H](O)/C=C/c1c(C2CC2)nc2ccccc2c1-c1ccc(F)cc1`, the “activity change, negative = cytotoxicity” value was -7.26%.

In the case of `CCOC(=O)[C@H]1O[C@@H]1C(=O)N[C@@H](CC(C)C)C(=O)NCCC(C)C`, the “activity change, negative = cytotoxicity” value was -6.6%.

In the case of `CCCCC(CC)COC(=O)CC(C(=O)OCC(CC)CCCC)S(=O)(=O)O` (configuration not stated), the “activity change, negative = cytotoxicity” value was -6.99%.

As to `Cc1nnc(C(C)C)n1C1CC2CCC(C1)N2CC[C@H](NC(=O)C1CCC(F)(F)CC1)c1ccccc1` (some centres not stated), the “activity change, negative = cytotoxicity” value was 15.1%.

As to `CC(C)(O)CNc1nc(Nc2ccnc(C(F)(F)F)c2)nc(-c2cccc(C(F)(F)F)n2)n1`, the “activity change, negative = cytotoxicity” value is -8.98%.

As to `CCN(CC)Cc1cc(Nc2ccnc3cc(Cl)ccc23)ccc1O`, the “activity change, negative = cytotoxicity” value was -29.6%.
